Experimental data: PubChem BioAssay (EPA / NIEHS)
Inconclusive results are not listed. Active and inactive are the calls of the source. Rule for the calls, unless noted: active = hit-call score of the fitted dose curve at least 0.9, where 1 is the maximum; inactive = score below 0.9.

How the values were obtained:
[1] = APR_HepG2_CellCycleArrest_24hr: Apredica 24-hour HepG2 Assay for Cell Cycle Arrest (AID 2282905); conditions: imaging, actives raise or lower the signal;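 note: cell cycle arrest scored as ratio of 2N to 4N nuclear DNA content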
How it was run: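 Compounds at 0.39–200 uM (0.5% DMSO) for 24 h, then fixed and Hoechst 33342 stained. Cell-cycle analysis of nuclear DNA content by high-content imaging, fitted bidirectionally versus DMSO.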

[2] = APR_HepG2_NuclearSize_24hr: Apredica 24-hour HepG2 Assay for Nuclear Size (AID 2282907); conditions: high-content imaging, actives raise or lower the signal
How it was run: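 HepG2 cells exposed 24 h to compounds at 0.39–200 uM (0.5% DMSO), fixed, Hoechst 33342 stained and imaged at 20x; nuclear diameter measured by automated image analysis, fitted bidirectionally against DMSO controls.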

[3] = APR_HepG2_CellLoss_24hr: Apredica 24-hour HepG2 Assay for Cell Loss (AID 2282908); conditions: high-content imaging;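 for AC50: fit in both directions so a hit may be cell loss or gain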
How it was run: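 HepG2 cells exposed 24 hr to 0.39–200 uM compound in duplicate at 0.5% v/v final DMSO. Cells fixed in 3.7% formaldehyde and Hoechst 33342-stained. Cell number came from nuclear imaging at 20x. Bidirectional fit versus DMSO.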

[4] = APR_HepG2_MicrotubuleCSK_24hr: Apredica 24-hour HepG2 Assay for Microtubule CSK Stabilty (AID 2282909); conditions: HepG2 microtubule cytoskeleton imaging, actives raise or lower the signal
How it was run: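 HepG2 cells were treated 24 hr with compound at 0.39–200 uM in duplicate (0.5% DMSO final), then fixed and permeabilized. Alpha-tubulin immunofluorescence was imaged by high-content microscopy, with bidirectional fitting against DMSO and taxol as positive control.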

[5] = APR_HepG2_MitoticArrest_24hr: Apredica 24-hour HepG2 Assay for Mitotic Arrest (AID 2282910); conditions: high-content imaging, actives raise or lower the signal
How it was run: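 HepG2 human liver cells were exposed to compounds at 0.39–200 uM (10 concentrations, duplicate) in 0.5% v/v DMSO for 24 hr, then fixed and immunostained for phospho-histone H3 with Hoechst 33342. Mitotic arrest came from HCS fluorescent imaging, fitted bidirectionally against DMSO.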

[6] = APR_HepG2_MitoMembPot_24hr: Apredica 24-hour HepG2 Assay for Mitochondrial Membrane Potential (AID 2282911); conditions: imaging, actives raise or lower the signal
How it was run: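 Mitochondrial membrane potential imaged via MitoTracker Red CMXRos (250 nM, 30 min pre-fixation) in fixed HepG2 cells with Hoechst nuclear identification. Ten concentrations 0.39–200 uM, 24 h treatment, 0.5% DMSO; CCCP as positive control.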

[7] = APR_HepG2_MitoMass_24hr: Apredica 24-hour HepG2 Assay for Mitochondrial Mass (AID 2282912); conditions: high-content imaging, actives raise or lower the signal
How it was run: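 HepG2 cells exposed 24 hr to 0.39–200 uM compound, 0.5% v/v DMSO, in duplicate. Stained before fixation with 250 nM MitoTracker Red CMXRos for 30 min, then imaged at 20x with Hoechst nuclei. Fitted in both directions against DMSO.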

[8] = APR_HepG2_p53Act_24hr: Apredica 24-hour HepG2 Assay for p53 Activation (AID 2282913); conditions: high-content imaging, actives raise or lower the signal;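 note: p53 protein immunofluorescence averaged per cell in HepG2 with Hoechst nuclei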
How it was run: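 Fluorescence imaging of formaldehyde-fixed HepG2 cells labelled for p53 and with Hoechst, 24 h after dosing (0.39–200 uM, duplicate wells, 0.5% v/v DMSO). Signal fitted in both directions relative to DMSO.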

[9] = APR_HepG2_CellCycleArrest_72hr: Apredica 72-hour HepG2 Assay for Cell Cycle Arrest (AID 2282914); conditions: high-content imaging, actives raise or lower the signal
How it was run: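 Read-out: nuclear DNA content from Hoechst 33342 high-content imaging (20x, six fields/well) after 3.7% formaldehyde fixation, fitted bidirectionally against DMSO. Treatment was 72 h in HepG2, ten concentrations 0.39–200 uM, duplicate, 0.5% DMSO.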

[10] = APR_HepG2_CellLoss_72hr: Apredica 72-hour HepG2 Assay for Cell Loss (AID 2282915); conditions: high-content imaging
How it was run: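 HepG2 cells were exposed for 72 hr to compounds at 0.39–200 uM (ten concentrations, duplicate) in 0.5% v/v final DMSO. Nuclei were stained with Hoechst 33342 after 3.7% formaldehyde fixation, imaged at 20x, and counted; fits bidirectional versus DMSO.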

[11] = APR_HepG2_CellCycleArrest_1hr: Apredica 1-hour HepG2 Assay for Cell Cycle Arrest (AID 2282666); conditions: high-content imaging, actives raise or lower the signal
How it was run: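 HepG2 cells exposed for 1 h to 0.39–200 uM compound (0.5% DMSO). Fixed, Hoechst-stained nuclei imaged by ArrayScan; DNA content quantified by Cell Cycle analysis; bidirectional fit against DMSO.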

[12] = APR_HepG2_CellLoss_1hr: Apredica 1-hour HepG2 Assay for Cell Loss (AID 2282668); conditions: high-content imaging;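 note: curves fitted both ways against DMSO so gain or loss of cells counts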
How it was run: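 HepG2 cells were treated for 1 h with compound at 0.39–200 uM, in duplicate, in 0.5% DMSO. After formaldehyde fixation, Hoechst 33342-stained nuclei were imaged on an ArrayScan to count cells. Data were fitted bidirectionally versus DMSO.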

[13] = APR_HepG2_MicrotubuleCSK_1hr: Apredica 1-hour HepG2 Assay for Microtubule CSK Stabilty (AID 2282669); conditions: HepG2 microtubule cytoskeleton imaging, actives raise or lower the signal
How it was run: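 HepG2 cells exposed 1 h to 0.39–200 uM compound (0.5% DMSO, duplicates), then formaldehyde-fixed, permeabilized and immunostained for alpha-tubulin with Hoechst nuclei. Imaged by ArrayScan high-content analysis; bidirectional fit versus DMSO.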

[14] = APR_HepG2_NuclearSize_1hr: Apredica 1-hour HepG2 Assay for Nuclear Size (AID 2282670); conditions: high-content imaging, actives raise or lower the signal
How it was run: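 HepG2 cells dosed 1 hr with 0.39–200 uM compound (0.5% DMSO), formaldehyde-fixed, Hoechst 33342-stained and imaged at 20x; nuclear diameter from nuclear stain, fitted bidirectionally against DMSO.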

[15] = APR_HepG2_MitoticArrest_1hr: Apredica 1-hour HepG2 Assay for Mitotic Arrest (AID 2282672); conditions: high-content imaging, actives raise or lower the signal
How it was run: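 HepG2 cells exposed 1 hr to compounds at 0.39–200 uM (0.5% v/v DMSO final), then fixed in 3.7% formaldehyde and immunostained for phospho-histone H3 with Hoechst 33342. Mitotic arrest scored by automated fluorescence imaging, fitted bidirectionally versus DMSO.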

[16] = APR_HepG2_P-H2AX_1hr: Apredica 1-hour HepG2 Assay for H2AX Phosphorylation (AID 2282673); conditions: high-content imaging, actives raise or lower the signal
How it was run: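 HepG2 dosed 1 hr at 0.39-200 uM (0.5% DMSO final), duplicate. Fixed in 3.7% formaldehyde, Triton permeabilized, immunostained for phospho-histone H2A.x (1:200) with Hoechst 33342; ArrayScan 20x imaging, bidirectional fit vs DMSO.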

[17] = APR_HepG2_MitoMass_1hr: Apredica 1-hour HepG2 Assay for Mitochondrial Mass (AID 2282674); conditions: high-content imaging, actives raise or lower the signal
How it was run: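 HepG2 cells dosed 1 hr with 0.39-200 uM compound (0.5% DMSO), duplicate wells. Mitochondria stained with 250 nM MitoTracker Red CMXRos for 30 min before formaldehyde fixation, imaged at 20x by ArrayScan; bidirectional fit versus DMSO.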

[18] = APR_HepG2_MitoMembPot_1hr: Apredica 1-hour HepG2 Assay for Mitochondrial Membrane Potential (AID 2282675); conditions: imaging, actives raise or lower the signal
How it was run: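 HepG2 cells dosed 1 hour with 0.39–200 uM compound in duplicate, 0.5% DMSO final. MitoTracker Red CMXRos (250 nM, 30 min) loaded before formaldehyde fixation; fluorescence quantified by high-content imaging, bidirectional fitting versus DMSO.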

[19] = APR_HepG2_StressKinase_1hr: Apredica 1-hour HepG2 Assay for Stress Kinase (AID 2282906); conditions: HepG2 stress kinase (phospho-c-Jun) imaging, actives raise or lower the signal
How it was run: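 HepG2 cells dosed 0.39-200 uM (0.5% DMSO) for 1 h, then formaldehyde-fixed. Stress kinase read by phospho-c-Jun immunofluorescence using high-content imaging; bidirectional fit vs DMSO.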

[20] = ACEA_ER_80hr: ACEA Biosciences xCELLigence Real-Time Cell Analysis on Estrogen Receptor Agonism for Proliferation (AID 2282667; active = hit-call score of the fitted dose curve at least 0.9, where 1 is the maximum); conditions: T47D proliferation, impedance (xCELLigence), 80 h
How it was run: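 Real-time impedance growth kinetics of human T-47D breast cells read 80 h after dosing, gain-of-signal fitted relative to DMSO. Compounds: 1:4 serial series, top final concentration 100 uM, n = 2.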

Measured: AC50

CCCCCCOC(=O)c1ccccc1C(=O)OCCCCCC
active: [3] 97.3 µM | [6] 112 µM | [9] 109 µM | [10] 102 µM
inactive: [1] | [2] | [4] | [5] | [7] | [8]

CN(C)c1nc(=O)n(C2CCCCC2)c(=O)n1C
not listed: [8] | [20]
inactive: all other assays above

CCCCCCCCCc1ccc(O)cc1
inactive: [20] | [1] | [2] | [3] | [4] | [5] | [6] | [7] | [8] | [9] | [10]

Clc1ccc(C(Cl)(Cl)Cl)cc1
inactive: [20] | [1] | [2] | [3] | [4] | [5] | [6] | [7] | [8] | [9] | [10]

ClC1=C(Cl)[C@]2(Cl)[C@@H]3[C@@H](Cl)[C@H]4O[C@H]4[C@@H]3C1(Cl)C2(Cl)Cl
inactive: [20] | [2] | [6] | [7]
active: [1] 80.1 µM | [3] 81.7 µM | [4] 82.1 µM | [5] 66.5 µM | [8] 87.7 µM | [9] 86.3 µM | [10] 75.4 µM

CCC(C)(CC)c1cc(NC(=O)c2c(OC)cccc2OC)on1
active: [10] 66.4 µM
not listed: [8] | [20]
inactive: all other assays above

ClC(Cl)=C(c1ccc(Cl)cc1)c1ccc(Cl)cc1
active: [3] 55.3 µM | [5] 60.7 µM | [6] 23.2 µM | [7] 50.4 µM | [8] 57.2 µM | [9] 17 µM | [10] 50 µM
inactive: [20] | [1] | [2] | [4]

Cc1ccccc1CO[C@@H]1C[C@@]2(C(C)C)CC[C@]1(C)O2
active: [1] 79.8 µM
not listed: [8] | [20]
inactive: all other assays above

Oc1c(Cl)c(Cl)c(Cl)c(Cl)c1Cl
inactive: [20] | [2] | [3] | [4] | [5] | [6] | [7] | [8]
active: [1] 86.7 µM | [9] 60.8 µM | [10] 55.9 µM

CCC(C)(c1ccc(O)cc1)c1ccc(O)cc1
active: [20] 285 nM [middle of 4 runs] | [3] 111 µM | [5] 106 µM | [6] 57.6 µM | [7] 127 µM | [8] 101 µM | [10] 108 µM
inactive: [1] | [2] | [4] | [9]

CCCCCCCCOC(=O)c1ccccc1C(=O)OCCCCCCCC
inactive: [1] | [2] | [3] | [4] | [5] | [6] | [7] | [8] | [9] | [10]
active: [20] 75.4 µM

CCCCCCCCCC[N+](C)(C)CCCCCCCCCC
active: [1] 43 µM | [3] 4.36 µM | [4] 10.9 µM | [5] 4.34 µM | [6] 26 µM | [9] 48.2 µM | [10] 3.25 µM
inactive: [20] | [2] | [7] | [8]

C[C@]12CCC(=O)C=C1CC[C@@H]1[C@@H]2CC[C@@]2(C)[C@H]1CC[C@]2(C)O
inactive: [1] | [2] | [3] | [4] | [5] | [6] | [7] | [8] | [9] | [10]

CCC(C)c1cc([N+](=O)[O-])cc([N+](=O)[O-])c1O (stereo not drawn)
active: [1] 49.6 µM | [6] 100 µM | [9] 75.8 µM | [10] 51 µM
inactive: [20] | [2] | [3] | [4] | [5] | [7] | [8]

CCC(=O)O[C@H]1CC[C@H]2[C@@H]3CCC4=CC(=O)CC[C@]4(C)[C@H]3CC[C@]12C
active: [3] 107 µM | [5] 116 µM | [7] 107 µM | [10] 125 µM
inactive: [1] | [2] | [4] | [6] | [8] | [9]

O=S(=O)(O)C(F)(F)C(F)(F)C(F)(F)C(F)(F)F
inactive: [1] | [2] | [3] | [4] | [5] | [6] | [7] | [8] | [9] | [10]

O=C(NC(=O)c1cc(F)c(F)cc1Cl)Nc1cc(F)ccc1N1CCC(C(=O)O)CC1
inactive: [1] | [2] | [3] | [4] | [5] | [6] | [7] | [8] | [9] | [10]
